# PubChem BioAssay (Tox21)
# Records with an inconclusive call do not appear. A call without a number means that no potency is given here. Activity calls are given as the source filed them. Unless noted, the call rests on the fitted dose curve; in most records, active means well fitted curve in the direction sought with a large enough effect in the repeat runs; inconclusive means weak or mixed curves; inactive means no such curve, though single readings can be large; an effect the other way counts as inactive or inconclusive.
# Tests used:
# [1] = qHTS assay to identify small molecule antagonists of the glucocorticoid receptor (GR) signaling pathway - cell viability counter screen (AID 720693); further: nearly all actives have a fitted effect of over 55% in size
# [2] = qHTS assay for identifying genotoxic compounds that show differential cytotoxicity against isogenic chicken DT40 cell lines with known DNA damage response pathways - wild type cell line (AID 743012); further: nearly all actives have a fitted effect of over 60% in size; further: potency means the concentration at half of the fitted maximal effect
# Summary of the method: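 300 wt DT40 cells/well; cpd (DMSO) pintool-transferred after ~0.5 h at 37 C/5% CO2; 40 h incubation; CellTiter-Glo added, 30 min RT; luminescence read.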
# [3] = qHTS assay for identifying genotoxic compounds that show differential cytotoxicity against isogenic chicken DT40 cell lines with known DNA damage response pathways - Rev3 mutant cell line (AID 743014); further: nearly all actives have a fitted effect of over 55% in size; further: potency means the concentration at half of the fitted maximal effect
# [4] = qHTS assay for identifying genotoxic compounds that show differential cytotoxicity against isogenic chicken DT40 cell lines with known DNA damage response pathways - Rad54/Ku70 mutant cell line (AID 743015); further: nearly all actives have a fitted effect of over 60% in size; further: potency means the concentration at half of the fitted maximal effect
# [5] = qHTS assay to identify small molecule antagonists of the androgen receptor (AR) signaling pathway - cell viability counter screen (AID 743033; further: nearly all actives have a fitted effect of over 45% in size)
# [6] = qHTS assay to identify small molecule antagonists of the androgen receptor (AR) signaling pathway using the MDA cell line - cell viability counter screen (AID 743041; further: nearly all actives have a fitted effect of over 45% in size)
# Summary of the method: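 qHTS viability read-out; MDA-kb2 AR-luc; R1881-stimulated; 16 h exposure at 37C, 0% CO2; CellTiter-Fluor, 30 min; fluorescence intensity.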
# [7] = qHTS assay to identify small molecule antagonists of the thyroid receptor (TR) signaling pathway - cell viability counter screen (AID 743064); further: nearly all actives have a fitted effect of over 50% in size; further: potency means the concentration at half of the fitted maximal effect
# Summary of the method: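 GH3.TRE-Luc cells, 4 h pre-plating; cpd + T3 1 nM final; 37 °C 23.5 h; CellTiter-Fluor 30 min; fluorescence read.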
# [8] = qHTS assay to identify small molecule antagonists of the thyroid receptor (TR) signaling pathway (AID 743065); further: nearly all actives have a fitted effect of over 55% in size; further: potency means the concentration at half of the fitted maximal effect
# Summary of the method: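 GH3.TRE-Luc rat pituitary cells carrying two TR response elements driving luciferase were plated for 4 h, given compound plus 1 nM T3 (final), and incubated 23.5 h at 37 C. ONE-Glo luminescence measured reporter inhibition; CellTiter-Fluor fluorescence tracked cytotoxicity.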
# [9] = tested on: thyroid hormone receptor (rat, GH3 cells); assay: qHTS assay to identify small molecule agonists of the thyroid receptor (TR) signaling pathway (AID 743066; calls by dose curve)
# [10] = target: Estrogen receptor (Homo sapiens) (UniProt P03372); assay: qHTS assay to identify small molecule antagonists of the estrogen receptor alpha (ER-alpha) signaling pathway (AID 743069; active means well fitted curve in the direction sought with a large enough effect in the signal ratio in the repeat runs, not every such curve was filed as active; the % refers to the signal ratio)
# Estrogen receptor (Homo sapiens), sequence (P03372 whole entry, looked up): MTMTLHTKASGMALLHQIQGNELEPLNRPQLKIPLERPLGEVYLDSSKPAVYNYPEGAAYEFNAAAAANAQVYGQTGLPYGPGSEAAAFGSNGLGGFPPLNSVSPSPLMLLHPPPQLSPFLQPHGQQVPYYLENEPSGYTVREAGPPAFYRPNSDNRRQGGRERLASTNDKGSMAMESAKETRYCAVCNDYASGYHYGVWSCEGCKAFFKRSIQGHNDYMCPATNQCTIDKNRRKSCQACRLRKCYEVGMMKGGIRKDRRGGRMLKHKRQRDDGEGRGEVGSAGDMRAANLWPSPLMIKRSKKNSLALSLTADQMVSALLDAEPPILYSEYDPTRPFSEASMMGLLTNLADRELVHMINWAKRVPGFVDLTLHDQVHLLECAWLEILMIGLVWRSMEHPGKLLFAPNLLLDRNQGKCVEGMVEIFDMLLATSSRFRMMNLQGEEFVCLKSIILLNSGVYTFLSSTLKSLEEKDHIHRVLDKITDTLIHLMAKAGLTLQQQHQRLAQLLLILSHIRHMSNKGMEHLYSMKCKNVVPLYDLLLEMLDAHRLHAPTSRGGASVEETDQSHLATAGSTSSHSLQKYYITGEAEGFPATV
# Summary of the method: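 Screening used a UAS-driven beta-lactamase reporter integrated into HEK293 cells expressing ER-alpha, stimulated with 17beta-estradiol alongside test compounds over 18 hr at 37C; signal came from LiveBLAzer B/G FRET fluorescence.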
# [11] = qHTS assay to identify small molecule antagonists of the estrogen receptor alpha (ER-alpha) signaling pathway - cell viability counter screen (AID 743074; calls by dose curve; further: nearly all actives have a fitted effect of over 45% in size)
# [12] = target: Estrogen receptor (Homo sapiens) (UniProt P03372); assay: qHTS assay to identify small molecule agonists of the estrogen receptor alpha (ER-alpha) signaling pathway (AID 743075; calls by dose curve)
# [13] = target: Estrogen receptor (Homo sapiens) (UniProt P03372); assay: qHTS assay to identify small molecule agonists of the estrogen receptor alpha (ER-alpha) signaling pathway using the BG1 cell line (AID 743079); further: nearly all actives have a fitted effect of over 20% in size
# [14] = qHTS assay to identify small molecule antagonists of the estrogen receptor alpha (ER-alpha) signaling pathway using the BG1 cell line (AID 743080; calls by dose curve;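 further: BG1 cells stimulated with 17beta-estradiol alongside compound; series mostly up to about 70 µM; nearly all actives have a fitted effect of over 25% in size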)
# Summary of the method: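 Quantitative HTS on the Tox21 10K library: BG1 cells with endogenous ER-alpha and ERE-luciferase reporter, 17beta-estradiol stimulation, 21.5 h compound exposure, luminescence endpoint with parallel fluorescence cytotoxicity counter-read.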
# [15] = qHTS assay to identify small molecule antagonists of the estrogen receptor alpha (ER-alpha) signaling pathway using the BG1 cell line - cell viability counter screen (AID 743081);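 further: compound given together with 17beta-estradiol as the ER stimulus; series mostly up to about 70 µM; nearly all actives have a fitted effect of over 45% in size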
# [16] = target: Androgen receptor (Homo sapiens) (UniProt P10275); assay: qHTS assay to identify small molecule agonists of the androgen receptor (AR) signaling pathway (AID 743036; active means well fitted activation curve with a large enough effect in the signal ratio in the repeat runs, with a control signal flat, not every such curve was filed as active; the % refers to the signal ratio)
# Androgen receptor (Homo sapiens), sequence (P10275 whole entry, looked up): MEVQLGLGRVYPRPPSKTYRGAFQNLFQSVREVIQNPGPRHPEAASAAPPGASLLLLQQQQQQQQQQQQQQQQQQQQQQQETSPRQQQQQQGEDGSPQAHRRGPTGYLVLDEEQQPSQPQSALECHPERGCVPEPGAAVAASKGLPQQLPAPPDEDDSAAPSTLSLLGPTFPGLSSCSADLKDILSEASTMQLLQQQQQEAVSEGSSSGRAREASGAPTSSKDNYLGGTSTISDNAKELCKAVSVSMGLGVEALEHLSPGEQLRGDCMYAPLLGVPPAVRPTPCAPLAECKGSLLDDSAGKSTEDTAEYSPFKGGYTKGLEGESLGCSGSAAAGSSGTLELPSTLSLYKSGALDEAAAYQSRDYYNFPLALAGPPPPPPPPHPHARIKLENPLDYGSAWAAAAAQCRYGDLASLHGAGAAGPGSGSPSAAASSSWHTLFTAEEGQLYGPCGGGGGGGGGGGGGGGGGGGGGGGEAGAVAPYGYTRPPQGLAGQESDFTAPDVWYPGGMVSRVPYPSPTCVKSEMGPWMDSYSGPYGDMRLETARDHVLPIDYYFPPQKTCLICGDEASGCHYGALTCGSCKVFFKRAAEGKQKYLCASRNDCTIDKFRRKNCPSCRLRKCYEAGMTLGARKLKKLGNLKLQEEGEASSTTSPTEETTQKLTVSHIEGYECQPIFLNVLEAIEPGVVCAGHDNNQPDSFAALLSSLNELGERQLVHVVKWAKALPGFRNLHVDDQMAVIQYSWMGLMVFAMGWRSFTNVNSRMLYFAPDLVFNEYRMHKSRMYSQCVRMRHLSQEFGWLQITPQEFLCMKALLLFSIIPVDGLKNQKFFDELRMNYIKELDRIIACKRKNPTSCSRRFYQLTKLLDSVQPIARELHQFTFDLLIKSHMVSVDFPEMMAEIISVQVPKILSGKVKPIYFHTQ
# Summary of the method: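 AR-bla HEK293 cells, 2,000/well; 4 h preincubation 37C/5% CO2; compound (DMSO) 16 h at 37C; LiveBLAzer B/G FRET substrate 2 h RT; fluorescence intensity read-out.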
# [17] = target: Androgen receptor (Homo sapiens) (UniProt P10275); assay: qHTS assay to identify small molecule agonists of the androgen receptor (AR) signaling pathway using the MDA cell line (AID 743040; further: nearly all actives have a fitted effect of over 20% in size)
# Summary of the method: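 Agonist activity is measured as luciferase luminescence in human MDA-kb2 cells whose MMTV reporter responds to both AR and GR. Compounds in DMSO incubate 16 h at 37C, 0% CO2, and ONE-Glo is read after 30 min.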
# [18] = target: Androgen receptor (Homo sapiens) (UniProt P10275); assay: qHTS assay to identify small molecule antagonists of the androgen receptor (AR) signaling pathway using the MDA cell line (AID 743042; further: nearly all actives have a fitted effect of over 55% in size)
# Summary of the method: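 MDA-kb2 cells (human breast carcinoma, stably carrying an MMTV-luciferase reporter responsive to AR and GR) were plated at 3,000 cells/well and preincubated 5 hr at 37C, then given compound plus R1881 agonist for 16 h. ONE-Glo luminescence was read.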
# Aromatase (Homo sapiens) = Aromatase (Homo sapiens) (UniProt P11511); assay: qHTS assay to identify aromatase inhibitors (AID 743083)
# Aromatase (Homo sapiens), sequence (P11511 whole entry, looked up): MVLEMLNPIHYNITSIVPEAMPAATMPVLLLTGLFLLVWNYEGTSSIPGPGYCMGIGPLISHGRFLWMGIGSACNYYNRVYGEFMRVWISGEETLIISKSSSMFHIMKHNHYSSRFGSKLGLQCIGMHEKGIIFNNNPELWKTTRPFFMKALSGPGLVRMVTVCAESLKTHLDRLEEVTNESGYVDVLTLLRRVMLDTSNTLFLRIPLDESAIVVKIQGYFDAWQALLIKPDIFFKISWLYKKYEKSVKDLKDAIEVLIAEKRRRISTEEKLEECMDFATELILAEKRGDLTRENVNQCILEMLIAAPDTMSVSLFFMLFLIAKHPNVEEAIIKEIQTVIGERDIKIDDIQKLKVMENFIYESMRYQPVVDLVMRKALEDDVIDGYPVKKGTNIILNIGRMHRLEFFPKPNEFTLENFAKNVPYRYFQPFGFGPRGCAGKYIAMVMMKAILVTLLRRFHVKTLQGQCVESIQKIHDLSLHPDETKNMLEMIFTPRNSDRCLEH
# [19] = target: Androgen receptor (Homo sapiens) (UniProt P10275); assay: qHTS assay to identify small molecule antagonists of the androgen receptor (AR) signaling pathway (AID 743035; active means well fitted inhibition curve with a large enough effect in the signal ratio in the repeat runs, not every such curve was filed as active; the % refers to the signal ratio)
# Summary of the method: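 In this cell-based reporter screen, compounds were tested in concentration series against R1881-activated HEK293 cells expressing beta-lactamase under UAS control; after 16 h at 37C, FRET substrate was added and fluorescence read 2 h later.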
SMILES,Potency [1],Potency [2],Potency [3],Potency [4],Potency [5],Potency [6],Potency [7],Potency [8],outcome [9],Potency [10],outcome [11],Potency [12],Potency [13],Potency [14],Potency [15],outcome [16],outcome [17],Potency [18],Potency (Aromatase (Homo sapiens)),Potency [19]
OCCc1ccncc1,inactive,inactive,inactive,inactive,inactive,inactive,inactive,inactive,inactive,inactive,inactive,inactive,inactive,inactive,inactive,–,–,–,–,–
CCC[Si](OC)(OC)OC,inactive,inactive,inactive,inactive,inactive,inactive,inactive,inactive,inactive,inactive,inactive,inactive,inactive,inactive,inactive,inactive,inactive,inactive,inactive,–
O=C(O)c1ccc(O)c(O)c1,inactive,inactive,inactive,inactive,inactive,inactive,–,inactive,inactive,inactive,inactive,inactive,inactive,inactive,inactive,inactive,inactive,inactive,inactive,inactive
Cc1cc(SC2=C(O)C[C@@](CCc3ccc(N)cc3)(C(C)C)OC2=O)c(C(C)(C)C)cc1CO,inactive,inactive,inactive,inactive,inactive,inactive,inactive,inactive,inactive,–,inactive,–,–,–,inactive,–,inactive,inactive,inactive,inactive
NC(=O)c1ccccc1C(N)=O,inactive,inactive,inactive,inactive,inactive,inactive,inactive,inactive,inactive,inactive,inactive,inactive,inactive,inactive,inactive,–,inactive,inactive,inactive,inactive
O=C(O)c1ccncc1,inactive,inactive,inactive,inactive,inactive,inactive,inactive,inactive,inactive,–,inactive,–,–,–,inactive,inactive,inactive,inactive,inactive,inactive
CCCOC(C)=O,inactive,inactive,inactive,inactive,inactive,inactive,–,inactive,inactive,–,inactive,inactive,inactive,inactive,inactive,inactive,inactive,inactive,inactive,–
C=CC(=O)OCCCCCCCCCC,inactive,inactive,inactive,inactive,inactive,inactive,inactive,inactive,inactive,inactive,inactive,inactive,inactive,inactive,inactive,–,–,–,inactive,–
CC(CCl)OC(C)CCl (stereo not given),inactive,inactive,inactive,inactive,inactive,inactive,inactive,inactive,inactive,inactive,inactive,inactive,inactive,inactive,inactive,–,–,–,–,–
FC(F)(Cl)C(F)(Cl)Cl,inactive,inactive,inactive,inactive,inactive,–,inactive,inactive,inactive,inactive,–,inactive,inactive,inactive,inactive,inactive,inactive,inactive,inactive,inactive
O=C(OC1C[C@H]2CC[C@@H](C1)[N+]21CCCC1)C(O)(c1ccccc1)c1ccccc1 (stereo not given in full),inactive,inactive,inactive,inactive,inactive,–,inactive,inactive,inactive,–,–,–,–,–,inactive,inactive,inactive,inactive,inactive,–
SCCOCCOCCS,inactive,inactive,inactive,inactive,inactive,inactive,inactive,inactive,inactive,inactive,inactive,inactive,inactive,inactive,inactive,–,–,–,inactive,–
CCCCCCCCOCCCN,inactive,4.33 µM (active),6.86 µM (active),6.86 µM (active),inactive,–,13.7 µM (active),21.7 µM (active),inactive,–,inactive,inactive,–,inactive,inactive,–,inactive,inactive,inactive,inactive
Cc1ccc(NC(=O)c2ccc(CN3CCN(C)CC3)cc2)cc1Nc1nccc(-c2cccnc2)n1,inactive,15 µM (active),11.9 µM (active),13.3 µM (active),inactive,–,21.1 µM (active),26.6 µM (active),–,–,inactive,inactive,inactive,–,–,–,inactive,–,–,–
O=C(O)c1cccc(C(=O)O)c1C(=O)O,inactive,inactive,inactive,inactive,inactive,–,–,inactive,inactive,inactive,–,inactive,inactive,inactive,inactive,inactive,inactive,inactive,inactive,inactive
Nc1ccc(F)cc1F,inactive,inactive,inactive,inactive,inactive,inactive,inactive,–,–,–,inactive,inactive,inactive,inactive,inactive,inactive,inactive,inactive,inactive,inactive
CCOc1ccc(NC(C)=O)cc1N,inactive,inactive,inactive,inactive,inactive,inactive,inactive,inactive,inactive,–,inactive,inactive,–,–,inactive,inactive,inactive,inactive,inactive,–
